# Assay outcomes (PubChem BioAssay)
# Shown is part of a subset that was picked to be rich in hits.
# RBX1-CUL1 inh – human ROC1-CUL1 E3 ligase inhibition; P62877+Q13616; in vitro K48 di-Ub FRET, acceptor:donor ratio, 45 min; inhibition, % at 10 µM; hit rate 0.6% among 140,000; AID 1347404; in the data active = inhibition above about 25%
# Target sequence (P62877 whole entry, looked up): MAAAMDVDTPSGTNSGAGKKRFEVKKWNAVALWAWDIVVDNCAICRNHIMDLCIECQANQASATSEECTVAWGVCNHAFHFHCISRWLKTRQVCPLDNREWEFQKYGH
# Target sequence (Q13616 whole entry, looked up): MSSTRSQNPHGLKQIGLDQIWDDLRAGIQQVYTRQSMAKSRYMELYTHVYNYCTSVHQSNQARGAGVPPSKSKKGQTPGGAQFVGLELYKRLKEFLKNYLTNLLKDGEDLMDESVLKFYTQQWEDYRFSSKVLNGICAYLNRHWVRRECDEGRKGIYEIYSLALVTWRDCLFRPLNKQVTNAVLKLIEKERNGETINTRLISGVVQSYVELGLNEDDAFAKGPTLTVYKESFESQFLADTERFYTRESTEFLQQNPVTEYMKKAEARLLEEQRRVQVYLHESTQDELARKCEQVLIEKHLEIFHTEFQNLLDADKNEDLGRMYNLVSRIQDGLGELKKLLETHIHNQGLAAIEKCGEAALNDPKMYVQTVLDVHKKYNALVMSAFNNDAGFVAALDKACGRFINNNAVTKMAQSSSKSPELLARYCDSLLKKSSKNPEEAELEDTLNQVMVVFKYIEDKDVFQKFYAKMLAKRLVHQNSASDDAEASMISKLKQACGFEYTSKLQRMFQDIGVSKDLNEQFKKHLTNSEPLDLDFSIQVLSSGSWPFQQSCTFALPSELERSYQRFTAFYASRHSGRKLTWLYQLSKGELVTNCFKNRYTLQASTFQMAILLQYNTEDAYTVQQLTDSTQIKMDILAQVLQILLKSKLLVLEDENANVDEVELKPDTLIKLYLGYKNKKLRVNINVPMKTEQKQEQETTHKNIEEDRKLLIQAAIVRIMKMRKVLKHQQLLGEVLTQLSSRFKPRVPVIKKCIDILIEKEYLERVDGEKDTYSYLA
# * = called active by the depositor.
SMILES,RBX1-CUL1 inh
Cc1ccc(N=C2S/C(=C\c3ccc(OCC(=O)O)cc3)C(=O)N2c2ccc(C)c(C)c2)cc1C,89*
O=C(Nc1ccc2c(c1)C(=O)N(CC1CCCO1)C2=O)C(c1ccccc1)c1ccccc1 (centres undefined),-7
COCCCN1C(=O)CC(CC(=O)NCc2cnn(-c3ccccc3)n2)(c2ccccc2C)C1=O (centres undefined),7
O=C(O)c1ccc([N+](=O)[O-])c(Cl)n1,-10
CC1=NN(c2ccc(C)cc2C)C(=O)C1=Nc1ccc(N(C)C)cc1,-4
O=C1c2ccccc2C(=O)c2c1nnn2Cc1ccc(F)cc1,13
CCOC(=O)c1c(NC(=O)c2cccc([N+](=O)[O-])c2)sc(C)c1C,-5
O=C(O)CSC1=C(SCC(=O)O)C(=O)C(SCC(=O)O)=C(SCC(=O)O)C1=O,102*
CC1=NOC(=O)/C1=C\c1ccc(-c2cc(Cl)ccc2Cl)o1,97*
COc1cccc(-c2[nH]c3c(c2-c2c(-n4cccc4)n(C)c(=O)[nH]c2=O)c(=O)[nH]c(=O)n3C)c1,3
O=C(CN1C(=O)c2ccccc2C1=O)N1CCN(c2ccc(Cl)cc2)CC1,-5
C#CCSc1nc2c(c(=O)n1Cc1ccccc1)C1(CCCCC1)Cc1ccccc1-2,-7
CCOC(=O)C1=C(C)N=c2s/c(=C\c3ccc4c(c3)OCO4)c(=O)n2C1c1ccc(OC)cc1 (centres undefined),10
O=C(Nc1ccccc1F)c1ccc(Br)c(S(=O)(=O)N2CCOCC2)c1,8
CCC(=O)Nc1ccc(C(=O)n2nc(C)c(C)c2C)cc1,3
CC(C)C(C(=O)O)N1C(=O)/C(=C/c2ccc(F)cc2)SC1=S (centres undefined),15
O=C(NCc1cccc(-n2cncn2)c1)Nc1nnc(C2CC2)s1,7
COc1cccc(/C=C2\CCC(=C3SCCS3)C2=O)c1,-7
Cc1ccc(N2NC(=O)/C(=C/c3ccc(F)cc3)C2=O)cc1C,78*
Cc1ccccc1Cn1cc(NC(=O)c2cn(C)nc2C)cn1,-1
COc1ccc(-c2nnc(/C=C/c3cccs3)o2)cc1,4
O=C1NC(=S)N(c2ccc(F)cc2)C(=O)/C1=C\c1ccc(N2CCOCC2)o1,-4
CC(c1ccccc1)N1C(=O)c2ccc(C(=O)Nc3ccc(Br)cc3C(=O)O)cc2C1=O (centres undefined),39*
Cc1sc(NC(=O)/C=C/c2cccs2)c(C(=O)OC(C)C)c1C,-5
COc1cc(N2CCCC2)c(OC)cc1/C=C1\SC(=O)N(Cc2ccc(C)cc2)C1=O,-13
SMILES,RBX1-CUL1 inh
CN(CC1CCCCO1)C(=O)c1cn(CCc2ccccc2)nn1 (centres undefined),0
Cn1c(=O)cc(OC(=O)c2cccs2)c2ccccc21,15
Cn1nnnc1Sc1ccc([N+](=O)[O-])cc1Cl,-4
COCCNCc1ccc(OCC(=O)N2CCCCC2)c(OC)c1,5
CCOC(=O)C1(CCOc2ccccc2)CCN(C(=O)CCc2cccnc2)CC1,10
Cc1ccccc1/C=C/C(=O)C1C=C(Br)C=C(Br)C(=O)C1=O (centres undefined),54*
Cc1ccccc1NC(=O)Cc1cccs1,6
O=C(CCC1CCCC1)Nc1ccc(C(=O)c2ccccc2)cc1,-1
O=C1/C(=C\c2cnn(-c3ccccc3)c2)CCC/C1=C/c1cnn(-c2ccccc2)c1,2
CC(=O)[C@@H]1[C@@H](c2cccc(F)c2)C(C#N)(C#N)[C@H]2C=Cc3ccccc3N12,4
c1ccc(CCc2c[nH]c3ccccc23)nc1,-3
Cc1cc(C)nc(NC(=O)NC(=S)c2ccccc2)n1,2
Cc1cc(Br)c(NC(=O)CN2CCC(C)CC2)cc1C,5
O=S(=O)(c1ccc2c(c1)CCN2S(=O)(=O)c1ccc(F)cc1)N1CCOCC1,10
CCOC(=O)c1cccc(-c2ccc(C(c3c(C)[nH][nH]c3=O)c3c(C)[nH][nH]c3=O)o2)c1,39*
CCOc1ccc(N=C2S/C(=C\c3cc(Cl)c(OCC(=O)O)c(OC)c3)C(=O)N2CC)cc1,94*
COC(=O)c1cc(-c2ccc(/C=C3/C(=O)NN(c4ccc(C)cc4)C3=O)o2)ccc1Cl,13
CC(C)Oc1ccc(C(N)=O)cc1Br,-14
CN(C(=O)c1ccc(=O)n(C)n1)C1CCCN(Cc2ccccc2F)C1 (centres undefined),6
COC(=O)[C@@H]1C[C@H](C(=O)NCc2cnn(C)c2C)[C@H](c2cccc(Cl)c2)N1C,3
Cn1c(=O)c2c3c(sc2n(CC(=O)c2ccc(Br)cc2)c1=O)COC(C)(C)C3,-6
COc1ccc2c(c1)C=C1C(=CC(=O)CC1(C)C)O2,111*
CCOC(=O)C1=C(C)N=c2s/c(=C/c3ccsc3)c(=O)n2C1c1ccc(OC)cc1 (centres undefined),2
Nc1ccccc1C#Cc1ccccc1,0
CN=C1CC=CC=C(C(=O)/C=C/c2ccc3c(c2)OCO3)C1=O,93*
SMILES,RBX1-CUL1 inh
O=c1c(Cl)cc(Cl)nn1-c1ccccc1,-8
COc1ccc(/C=C2\C(=O)NN(c3cccc(Cl)c3)C2=O)cc1OC,-8
Cc1ccc(C2=NN3C(=N)/C(=C/c4cccc(OCc5ccc(F)cc5)c4)C(=O)N=C3S2)cc1,-7
CCOc1cc(/C=C2\C(=O)NN(c3ccccc3)C2=O)cc(Br)c1OCc1cccc(C)c1,2
N=C1/C(=C\c2ccc(OC(=O)c3ccc(F)cc3)c(Cl)c2)C(=O)N=C2SC(c3ccco3)=NN12,13
Cc1cccc(NC(=O)CN2C(=O)S/C(=C/c3ccc(-c4cc(C(=O)O)ccc4Cl)o3)C2=O)c1,21
COCCN1CCC(CN(CC2CCCO2)C(=O)CSC)CC1 (centres undefined),-1
COC(=O)c1ccc(N2NC(=O)/C(=C/c3ccc(C)cc3)C2=O)cc1,27*
CCC(=O)N[C@@H]1c2ccccc2C2(CCN(C(=O)c3sccc3C)CC2)[C@H]1OCc1cccnc1,-2
Cc1nnc(N2C(=O)C(=O)C(C(=O)c3cc4ccccc4o3)C2c2ccc(Cl)c(Cl)c2)s1 (centres undefined),-9
O=C(Nc1cc2c(cc1Cl)OCCO2)c1ccccc1F,1
CCOc1ccc2c(c1)n(N)c(=O)c(=S)n2S(=O)(=O)c1ccc(Cl)c(Cl)c1,9
O=C(CSc1nc2scc(-c3cccs3)c2c(=O)n1-c1ccccc1)c1cccs1,0
CCOc1cc(CNc2ccc(O)cc2)cc(Br)c1OCc1cccs1,75*
COc1cc(/C=C2/C(=N)N3N=C(c4ccco4)SC3=NC2=O)cc(OC)c1OC,18
Cc1[nH]c2ccc(OC(F)(F)F)cc2c1CCNC(=O)c1cc(F)c(F)cc1Cl,3
CCOC(=O)c1nn(-c2ccc([N+](=O)[O-])cc2)c(=N)c(C#N)c1C,7
O=C(NC1(C(F)(F)F)C(=O)N=C2C1C(=O)NC(=O)N2c1ccccc1F)c1cccs1 (centres undefined),13
NS(=O)(=O)c1ccc(CCNCc2cn[nH]c2-c2cccc3ccccc23)cc1,-2
CC(/C=C1\SC(=S)N(c2ccc(C(=O)O)cc2)C1=O)=C\c1ccccc1,106*
O=C(CSc1n[nH]c(-c2ccccc2)n1)c1ccc(O)c(O)c1,27*
Cc1ccc(C2c3c(ncn(N)c3=N)Oc3ccc4ccccc4c32)cc1 (centres undefined),-6
